Records with an inconclusive call do not appear. Where a structure was tested more than once in an assay, its records may differ in their call. Calls of active or inactive are those of the source. Unless noted, calls come from the whole dose curve.
What was measured:
[1] = Nuclear factor erythroid 2-related factor 2/antioxidant responsive element (Nrf2/ARE) small molecule agonists: qHTS cell viability counter screen in human keratinocytes (AID 1919968; active = well fitted curve in the direction sought with a large enough effect in the repeat runs; an effect the other way counts as inactive or inconclusive; note: nearly all actives have a fitted effect of over 55% in size; note: potency is the fitted concentration of half-maximal effect)
How it was run: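 CellTiter-Fluor fluorescence, read 1 h after reagent, gave viability in the same wells as the ARE-luciferase assay. KeratinoSens cells (1,500/well) had 23 h compound exposure at 37 C/5% CO2 following 5 h plating.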

[2] = Nuclear factor erythroid 2-related factor 2/antioxidant responsive element (Nrf2/ARE) small molecule agonists: luciferase reporter gene qHTS assay in human keratinocytes (AID 1919969); note: nearly all actives have a fitted effect of over 35% in size
[3] = target: Gonadotropin-releasing hormone receptor (Homo sapiens) (UniProt P30968); assay: Human gonadotropin-releasing hormone receptor (GnRHR) small molecule agonists, calcium flux assay in GnRHR-HEK293 cells (AID 1920063); note: nearly all actives have a fitted effect of over 35% in size
Gonadotropin-releasing hormone receptor (Homo sapiens), sequence (P30968 whole entry, looked up): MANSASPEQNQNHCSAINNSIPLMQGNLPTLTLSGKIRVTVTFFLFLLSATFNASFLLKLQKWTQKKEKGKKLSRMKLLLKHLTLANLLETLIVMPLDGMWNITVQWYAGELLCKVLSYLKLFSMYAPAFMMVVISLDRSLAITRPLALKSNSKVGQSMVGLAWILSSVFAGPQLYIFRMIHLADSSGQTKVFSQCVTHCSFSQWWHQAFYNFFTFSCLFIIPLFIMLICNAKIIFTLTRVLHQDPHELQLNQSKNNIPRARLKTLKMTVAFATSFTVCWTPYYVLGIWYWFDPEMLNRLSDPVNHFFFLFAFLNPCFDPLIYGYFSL
How it was run: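 Agonist mode: compounds at 15 concentrations, in triplicate, went onto calcium dye-loaded GnRHR-HEK293 cells. Intracellular calcium was then followed as 480/540 nm fluorescence at 1 s intervals over 3 min.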

[4] = target: KiSS-1 receptor (Homo sapiens) (UniProt Q969F8); assay: Human kisspeptin (KISS1R) small molecule agonists, calcium flux assay in KISS1R-HEK293 cells (AID 1920064; active = well fitted curve in the direction sought with a large enough effect in the repeat runs; an effect the other way counts as inactive or inconclusive)
KiSS-1 receptor (Homo sapiens), sequence (Q969F8 whole entry, looked up): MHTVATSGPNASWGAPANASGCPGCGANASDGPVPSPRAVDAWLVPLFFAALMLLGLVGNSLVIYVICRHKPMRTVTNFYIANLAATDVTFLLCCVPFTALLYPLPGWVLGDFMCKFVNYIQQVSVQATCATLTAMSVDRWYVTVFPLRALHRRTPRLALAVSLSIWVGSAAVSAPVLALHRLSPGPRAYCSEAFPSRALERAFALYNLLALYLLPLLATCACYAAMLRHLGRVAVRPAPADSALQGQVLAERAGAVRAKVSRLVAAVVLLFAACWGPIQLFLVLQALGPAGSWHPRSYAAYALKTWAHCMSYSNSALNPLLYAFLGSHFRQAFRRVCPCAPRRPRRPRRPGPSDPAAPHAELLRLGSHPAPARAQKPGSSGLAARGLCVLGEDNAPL
How it was run: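 Agonist mode: intracellular calcium rise tracked at 1 s intervals over 3 min (480/540 nm) immediately after compound addition to dye-loaded KISS1R-HEK293 stable cells. Each compound tested at 15 concentrations in triplicate.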

[5] = G protein-coupled receptor (GPCR) small molecule agonists, calcium flux assay: HEK293 wild type cell line counter screen (AID 1920065)
How it was run: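 Calcium flux counter screen: compound added in agonist mode at 15 concentrations in triplicate to dye-loaded parental HEK293 cells. Fluorescence (480/540) read kinetically for 3 min; ATP served as positive control.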

[6] = p53 small molecule agonists, cell-based qHTS assay with human liver microsomes (AID 1963577);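 note: p53 response element beta-lactamase reporter cells with liver microsomes plus NADPH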
How it was run: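 In this qHTS, p53 response-element beta-lactamase cells receive test compound together with a microsome/NADPH activating system (0.5 mg/mL final each) and are incubated 16 h at 37 C before LiveBLAzer fluorescence detection.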

[7] = p53 small molecule agonists, cell-based qHTS assay with rat liver microsomes (AID 1963578)
How it was run: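 Agonist mode in p53RE-bla reporter cells, with compounds co-incubated 16 h at 37 C alongside 0.5 mg/mL rat liver microsomes and 0.5 mg/mL NADPH (final), followed by a 2 h LiveBLAzer detection step.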

[8] = p53 small molecule agonists, cell-based qHTS assay with human liver microsomes: qHTS cell viability counter screen (AID 1963579); note: nearly all actives have a fitted effect of over 45% in size
How it was run: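 Metabolically activated exposure: compounds, human liver microsomes and NADPH (0.5 mg/mL final apiece) were added to p53RE-bla cells seeded 5 h earlier, left 16 h at 37 C, and then assessed for viability by CellTiter-Glo luminescence.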

[9] = p53 small molecule agonists, cell-based qHTS assay with rat liver microsomes: qHTS cell viability counter screen (AID 1963580); note: nearly all actives have a fitted effect of over 45% in size
How it was run: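 Luminescent ATP readout (CellTiter-Glo, 30 min at room temperature) reports viability of p53RE-bla HCT-116 cells after 16 h at 37 C with test compounds under metabolic activation by rat liver microsomes and NADPH at 0.5 mg/mL final each.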

[10] = p53 small molecule agonists, cell-based qHTS assay: qHTS cell viability counter screen (AID 1963581); note: nearly all actives have a fitted effect of over 45% in size
How it was run: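 Counter screen read by CellTiter-Glo luminescence (ATP content, 30 min at room temperature), run in the same wells as the beta-lactamase reporter read. HCT-116 p53RE-bla cells saw compounds for 16 h at 37 C.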

[11] = p53 small molecule agonists, cell-based qHTS assay (AID 1963582; active = well fitted activation curve with a large enough effect in the signal ratio in the repeat runs, not every such curve was filed as active; the % refers to the signal ratio)
How it was run: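 Read-out is beta-lactamase FRET fluorescence after 2 h at room temperature with LiveBLAzer B/G substrate. p53 response element-bla cells were treated 16 h at 37 C with compounds in DMSO, added 5 h after seeding.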

[12] = target: 5-hydroxytryptamine receptor 2A (Homo sapiens) (UniProt P28223); assay: 5-hydroxytryptamine receptor 2A (HTR2A) small molecule agonists, cell-based qHTS assay (AID 1963587); note: nearly all actives have a fitted effect of over 30% in size
5-hydroxytryptamine receptor 2A (Homo sapiens), sequence (P28223 whole entry, looked up): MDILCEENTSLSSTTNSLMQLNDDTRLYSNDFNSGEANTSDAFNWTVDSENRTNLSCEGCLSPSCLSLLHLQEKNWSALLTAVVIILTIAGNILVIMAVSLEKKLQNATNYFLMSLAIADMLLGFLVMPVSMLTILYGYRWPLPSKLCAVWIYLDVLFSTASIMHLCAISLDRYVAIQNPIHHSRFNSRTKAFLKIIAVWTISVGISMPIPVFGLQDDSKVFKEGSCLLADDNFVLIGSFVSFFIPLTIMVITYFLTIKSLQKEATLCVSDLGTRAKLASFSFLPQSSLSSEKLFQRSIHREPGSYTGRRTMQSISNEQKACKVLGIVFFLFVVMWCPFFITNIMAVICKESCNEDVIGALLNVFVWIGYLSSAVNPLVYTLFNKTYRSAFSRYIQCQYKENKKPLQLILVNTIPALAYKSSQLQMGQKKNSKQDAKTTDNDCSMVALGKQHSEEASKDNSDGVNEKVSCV
How it was run: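 HTR2A-CHO cells, plated 18 h at 37 C/5% CO2, dye-loaded 1 h at 37 C; compounds in DMSO added by pin tool (agonist mode). Intracellular calcium flux read as kinetic fluorescence on FDSS over 2 min at 1 s intervals.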

[13] = target: Muscarinic acetylcholine receptor M1 (Homo sapiens) (UniProt P11229); assay: Cholinergic receptor muscarinic 1 (CHRM1) small molecule antagonists, cell-based qHTS assay (AID 1963588); note: nearly all actives have a fitted effect of over 40% in size; note: potency is the fitted concentration of half-maximal effect
Muscarinic acetylcholine receptor M1 (Homo sapiens), sequence (P11229 whole entry, looked up): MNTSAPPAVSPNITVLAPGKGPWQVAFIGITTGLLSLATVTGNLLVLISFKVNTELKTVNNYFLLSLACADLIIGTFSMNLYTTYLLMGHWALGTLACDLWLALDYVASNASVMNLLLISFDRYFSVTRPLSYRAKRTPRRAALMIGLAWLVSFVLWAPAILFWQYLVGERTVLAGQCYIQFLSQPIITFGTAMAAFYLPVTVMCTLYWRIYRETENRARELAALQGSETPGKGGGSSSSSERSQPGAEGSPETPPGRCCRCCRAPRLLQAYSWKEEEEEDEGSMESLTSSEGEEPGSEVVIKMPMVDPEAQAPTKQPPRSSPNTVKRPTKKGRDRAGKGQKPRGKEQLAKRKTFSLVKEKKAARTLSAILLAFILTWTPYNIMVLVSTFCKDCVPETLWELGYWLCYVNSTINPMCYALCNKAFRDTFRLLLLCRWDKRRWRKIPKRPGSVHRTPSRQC
How it was run: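 Compounds were tested at 15 concentrations in three independent runs. Dye-loaded CHRM1-CHO cells were exposed 5 min at room temperature before stimulation by acetylcholine added at 50nM. Intracellular calcium was read kinetically on FDSS for 3 min.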

[14] = target: Muscarinic acetylcholine receptor M1 (Homo sapiens) (UniProt P11229); assay: Cholinergic receptor muscarinic 1 (CHRM1) small molecule agonists, cell-based qHTS assay (AID 1963589); note: nearly all actives have a fitted effect of over 35% in size
How it was run: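 Agonist-mode calcium-flux screen: compounds at 15 concentrations, three independent runs, were pin-transferred onto dye-loaded human CHRM1-CHO cells. Fluorescence was then recorded kinetically every second over minutes.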

[15] = cAMP Responsive Elements (CRE) small molecule agonists, cell-based qHTS assay (AID 1963590)
How it was run: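 Agonist mode: compound added to CRE-bla HEK 293T cells (2,000/well, 18 h after plating) for 3 h at 37 C/5% CO2. Reporter activity detected via FRET beta-lactamase substrate, 2 h room-temperature loading.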

[16] = cAMP Responsive Elements (CRE) small molecule antagonists, cell-based qHTS assay (AID 1963591; active = well fitted inhibition curve with a large enough effect in the signal ratio in the repeat runs, not every such curve was filed as active; the % refers to the signal ratio)
How it was run: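 Antagonist mode: compounds are added alongside the adenylyl cyclase activator NKH477 (0.25 uM final) to CRE-bla HEK293T cells for 3 h. LiveBLAzer FRET substrate, 2 h at room temperature, reports bla expression.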

[17] = target: Beta-2 adrenergic receptor (Homo sapiens) (UniProt P07550); assay: Adrenergic beta2 receptor (ADRB2) small molecule antagonists, cell-based qHTS assay (AID 1963592); note: series mostly up to about 92 µM; nearly all actives have a fitted effect of over 50% in size
Beta-2 adrenergic receptor (Homo sapiens), sequence (P07550 whole entry, looked up): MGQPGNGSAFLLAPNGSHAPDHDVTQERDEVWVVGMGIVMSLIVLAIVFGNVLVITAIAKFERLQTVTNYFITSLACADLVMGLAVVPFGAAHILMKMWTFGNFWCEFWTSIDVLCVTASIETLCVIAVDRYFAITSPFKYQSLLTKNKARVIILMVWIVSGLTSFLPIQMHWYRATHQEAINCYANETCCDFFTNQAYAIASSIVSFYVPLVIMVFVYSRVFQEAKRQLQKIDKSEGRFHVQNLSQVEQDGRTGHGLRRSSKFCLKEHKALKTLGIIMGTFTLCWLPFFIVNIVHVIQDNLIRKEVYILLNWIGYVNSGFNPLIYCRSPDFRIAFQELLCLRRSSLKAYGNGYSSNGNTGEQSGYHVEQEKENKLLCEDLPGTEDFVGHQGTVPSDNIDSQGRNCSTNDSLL
How it was run: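 Assay format: CHO-ADRB2 cells, 18-20hr seeding at 37C/5% CO2, then compound plus 1nM isoproterenol agonist mix for 0.5hr RT. Homogeneous time-resolved fluorescence cAMP detection after 1hr, expressed as 665/615 nm ratio.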

[18] = target: D(2) dopamine receptor (Homo sapiens) (UniProt P14416); assay: Dopamine D2 receptor (DRD2) small molecule agonists, cell-based qHTS assay (AID 1963594); note: nearly all actives have a fitted effect of over 35% in size
D(2) dopamine receptor (Homo sapiens), sequence (P14416 whole entry, looked up): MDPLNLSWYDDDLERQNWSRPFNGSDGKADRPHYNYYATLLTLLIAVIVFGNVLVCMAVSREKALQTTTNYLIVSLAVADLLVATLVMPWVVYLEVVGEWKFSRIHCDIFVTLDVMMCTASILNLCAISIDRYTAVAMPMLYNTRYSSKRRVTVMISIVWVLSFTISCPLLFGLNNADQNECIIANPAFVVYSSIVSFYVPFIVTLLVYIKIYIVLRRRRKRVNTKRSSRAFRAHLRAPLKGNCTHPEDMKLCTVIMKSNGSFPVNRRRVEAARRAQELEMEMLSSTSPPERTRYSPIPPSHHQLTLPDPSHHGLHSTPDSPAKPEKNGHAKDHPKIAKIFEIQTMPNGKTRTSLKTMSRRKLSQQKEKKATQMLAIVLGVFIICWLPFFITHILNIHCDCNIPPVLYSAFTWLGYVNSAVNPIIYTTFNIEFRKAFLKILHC
How it was run: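 HEK293 cells stably expressing DRD2 were cultured 24 h at 37 C, then given Ro20-1724 (0.1 mM final) and compounds for 10 min at room temperature. NKH477 (200nM) was then added for 30 min. cAMP was read by HTRF.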

[19] = target: D(2) dopamine receptor (Homo sapiens) (UniProt P14416); assay: Dopamine D2 receptor (DRD2) small molecule antagonists, cell-based qHTS assay (AID 1963595; active = well fitted inhibition curve with a large enough effect in the signal ratio in the repeat runs, with a control signal flat; the % refers to the signal ratio)
How it was run: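 Cells were plated and grown for 24 h at 37 °C. Ro20-1724 (0.1 mM final) went in first, then compound for 10 min. NKH477 (200 nM) with quinpirole (12 nM) followed for 30 min at RT, then HTRF detection reagents for 1 h.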

[20] = target: 5-hydroxytryptamine receptor 2A (Homo sapiens) (UniProt P28223); assay: 5-hydroxytryptamine receptor 2A (HTR2A) small molecule antagonists, cell-based qHTS assay (AID 1963586); note: nearly all actives have a fitted effect of over 45% in size; note: potency is the fitted concentration of half-maximal effect
How it was run: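 CHO cells stably expressing human HTR2A were plated for 18 h at 37 C, then loaded with calcium dye for 1 h. Compounds were preincubated 5 min at room temperature before DOI (4 nM solution) was added. Kinetic fluorescence was read for 3 min.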

Measured: Potency

C1CCC2CCCCC2C1 (stereo not given)
not listed: [20]
inactive: all other assays above

CC(C)(C)OOC(=O)c1ccccc1
13.3 µM (active) and inactive: [13]
not listed: [18] | [20]
inactive: all other assays above

COc1ccc(C(CN(C)C)C2(O)CCCCC2)cc1 (stereo not given)
not listed: [12] | [13] | [14] | [20]
inactive: all other assays above

O=[N+]([O-])c1cc([As](=O)(O)O)ccc1O
not listed: [12] | [13] | [14] | [20]
inactive: all other assays above

CCN(CC)N=O
not listed: [12] | [13] | [14] | [20]
inactive: all other assays above

c1ccc(-c2ccccc2)cc1
not listed: [12] | [13]
inactive: all other assays above

C/C=C/c1ccc2c(c1)OCO2
not listed: [12] | [13] | [14] | [20]
inactive: all other assays above

CCC(C)(C)c1ccc(O)cc1
61.8 µM (active) and inactive: [1]
37.9 µM (active) and inactive: [20]
not listed: [12] | [15] | [16] | [18]
inactive: all other assays above
